Source: PubChem BioAssay (National Center for Advancing Translational Sciences (NCATS))
Compounds with a hit are over-represented: about 19% of the library has one in this group of screens.
uPA surface inh: blocks generation of uPA at the cell surface | cell surface uPA generation assay, qHTS | Potency, µM (titrated, usually from 38.3 µM), most hits filed as inhibitors | 330,000 compounds, 0.31% hits | AID 540303; active means well fitted inhibition curve with a large enough effect; inconclusive means small, poorly fitted or top-dose-only effect; inactive means no such curve, though single readings can be large or run the other way; tested in mouse RAW 264.7 cells; further: nearly all actives have a fitted effect of over 55% in size
HT1080NT lethal: kills 2HG-producing HT-1080-NT fibrosarcoma cells | HT-1080-NT fibrosarcoma viability, CellTiter-Glo ATP luminescence, 48 h | Potency, µM (series often up to 46.1 µM), most hits filed as cytotoxic | 360,000 compounds, 1.6% hits;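 further: NT is the 2HG producing partner of a matched IDH1 knockdown line; nearly all actives have a fitted effect of over 55% in size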
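Fibrosarcoma NT cells, 750 per well in 5% FBS RPMI, were exposed to compound for 48 hours. Viability: CellTiter-Glo luminescence.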
IL-1B inflam inh: blocks inflammasome-driven IL-1 beta release. THP-1 LPS/ATP IL-1B secretion, AlphaLISA, 16 h; active compounds read low. activity change, % at 57.5 µM. 360,000 compounds, 4.7% hits; in the data active means activity change below about -50%; inconclusive means mostly about -30% to -49%
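Secreted IL-1B measured by AlphaLISA bead assay after 16 h compound exposure of THP-1 cells; compounds (final up to 57.5 uM) added 1 h before LPS (250 ng/mL) and ATP (1.25 mM) stimulation; lower signal means less secretion.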
DT40 TDP1 no CPT: qHTS for Inhibitors of human tyrosyl-DNA phosphodiesterase 1 (TDP1): qHTS in cells in absence of CPT | DT40 Tdp1-/- hTDP1 cells, no CPT, ATP luminescence, 48 h | 420,000 compounds, 15% hits | Potency, µM (series often up to 46.2 µM), hits mostly inhibitors; further: nearly all actives have a fitted effect of over 55% in size
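Stably hTDP1-transfected Tdp1-null chicken DT40 cells were treated with library compounds minus camptothecin and grown for at least 48 hr at 37 °C, after which cellular ATP was quantified by luminescence.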
HT1080 IDH1KD tx: toxicity to HT-1080 IDH1 knockdown cells (counter line). HT-1080 IDH1 knockdown viability, ATP luminescence, 48 h. Potency, µM (titrated, usually from 46.1 µM), actives largely listed as cytotoxic. AID 686971. 360,000 compounds, 2% hits
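Assay cells: HT-1080 with IDH1 knockdown, 750 per well, RPMI/5% FBS. Exposure: 48 h at 37 °C following 2 h pre-incubation. Read: CellTiter-Glo luminescence; fitted concentration-response, curve class assigned.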
DT40 TDP1 CPT: DT40-hTDP1 cell growth loss with CPT; chicken DT40 Tdp1-/-;hTDP1 cells + 20 nM CPT, ATP luminescence, 48 h; Potency, µM (top dose mostly 46.2 µM), hits mostly inhibitors; 420,000 compounds, 12% hits; AID 686979; further: nearly all actives have a fitted effect of over 55% in size
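Chicken DT40 Tdp1-/- cells stably complemented with human TDP1 were seeded at 400 cells/well in medium containing 20 nM camptothecin, exposed to pin-transferred compounds, and grown at 37 °C for at least 48 hr. Viability was read as ATP luminescence.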
Hits are given with their value; – = inactive; ? = inconclusive; · = not tested or not shown; [ ] = dose if it differs, or a comment. Unless noted, the call rests on the fitted dose curve; in most records, active means well fitted curve in the direction sought with a large enough effect; inconclusive means small, poorly fitted or top-dose-only effect, or another doubt; inactive means no such curve, though single readings can be large; an effect the other way counts as inactive or inconclusive.

SMILES	uPA surface inh	HT1080NT lethal	IL-1B inflam inh	DT40 TDP1 no CPT	HT1080 IDH1KD tx	DT40 TDP1 CPT
COc1ccc(NC(=O)C2Cc3c(-c4cccc(NC(C)=O)c4)ccnc3O2)cn1 (configuration not stated)	·	?	–	1.8µM	?	2.6µM
CCOC(=O)c1c(C)oc2nc(C)nc(N3CCN(c4ccc(C)cc4C)CC3)c12	·	·	·	?	·	–
O=C(CN1C(=O)c2ccccc2S1(=O)=O)Nc1cccc(S(=O)(=O)N2CCCCC2)c1	–	–	–	18µM	–	?
C=C(c1cn(C(C)=O)c2ccccc12)c1cn(C(C)=O)c2ccccc12	–	–	–	?	–	23µM
C[n+]1cccc(O)c1SCc1ccccc1	–	–	–	4.6µM	23µM	5.2µM
CCC(C(=O)O)n1ccc2cc(S(=O)(=O)N3CCCCC3)ccc21 (configuration not stated)	·	·	·	–	·	–
COC(=O)c1ccccc1SC1CC(=O)N(c2ccccc2)C1=O (configuration not stated)	–	–	–	–	–	?
CC[C@]12c3[nH]c4cc(-c5ccco5)ccc4c3CCN1C(=O)[C@@H](CC(=O)NCc1cccc(C(F)(F)F)c1)C[C@@H]2C(=O)N1CCN(C(=O)c2ccco2)CC1	?	–	-51.4	8.2µM	–	8.2µM
COc1ccc(Cn2c(CCC(=O)Nc3ccc(C)cc3)nc3cccnc32)cc1	–	–	?	14.6µM	–	?
CCCCNC(=O)c1nc(-c2ccccc2)oc1-c1ccc(Cl)cc1	·	?	–	?	?	?
O=C(c1ccc(Cl)cc1)N1CCc2c([nH]c3ccccc23)C1C(F)(F)F (configuration not stated)	–	–	–	?	–	–
O=c1c2sc3ccccc3c2n(Cc2ccccc2F)c(=O)n1Cc1ccccc1	·	·	·	?	·	–
Cc1csc2ncc(C(=O)N3c4ccccc4CC3C)c(=O)n12 (configuration not stated)	–	–	–	–	–	–
Cc1cc(=O)n2[nH]c(C(F)(F)F)c(-c3ccccc3)c2n1	–	–	–	?	–	–
COC(=O)c1cn(C(=O)c2cc(Cl)ccc2Cl)c2ccccc12	–	–	–	–	–	–
COc1ccccc1-c1c(C)nn2c(C)cc(C)nc12	–	–	–	?	–	?
O=C(CS(=O)c1ccc(C(F)(F)F)cc1[N+](=O)[O-])Oc1ccc(Cl)cc1 (configuration not stated)	–	?	-98	12µM	?	9.2µM
COc1ccccc1N1CCN(S(=O)(=O)c2c(C)sc3ncn(CC(=O)N(C)c4ccc(C(C)C)cc4)c(=O)c23)CC1	·	·	·	?	·	13µM
C[C@H]1CN=C(Nc2ccccc2)N1CC1CCCCCC1	?	–	–	13µM	–	18.4µM
CC1CCCN(c2cc3c(cc2F)c(=O)c(S(=O)(=O)c2cccc(Cl)c2)cn3C)C1 (configuration not stated)	·	·	·	23µM	·	?
COc1ccc(NC(=O)c2ccc(S(=O)(=O)N3CCOCC3)o2)cc1	–	–	–	–	–	–
COc1cccc(C=NNc2nnc(NN=Cc3cccc(OC)c3OC)c3ccccc23)c1OC	–	–	-63	21µM	–	23µM
N#Cc1ccc(N=c2ssnc2Cl)cc1	–	?	?	7.3µM	?	5.2µM
COc1ccc(NC(=O)CSc2nc(-c3cccs3)cc(C(F)(F)F)n2)cc1OC	·	·	·	2.3µM	·	4.6µM
Nc1c(Cl)cc2c(c1Br)Cc1ccccc1-2	–	–	–	–	–	–
SMILES	uPA surface inh	HT1080NT lethal	IL-1B inflam inh	DT40 TDP1 no CPT	HT1080 IDH1KD tx	DT40 TDP1 CPT
O=S1(=O)C=CC(Sc2nc3ccccc3[nH]2)C1 (configuration not stated)	–	–	–	21µM	–	13µM
Cc1c(Cl)cccc1-n1cnc(=O)c2ccccc21	–	–	–	–	–	–
CN(C1CCCCC1)S(=O)(=O)c1ccc(Cl)c(C(=O)O)c1	–	–	–	–	–	–
CC(C)C[C@@H](CN1CCCC1CN1C(=S)NC[C@@H]1Cc1ccccc1)N1C[C@H](Cc2ccccc2)N(CC2CCCCC2)C1=S (some centres not stated)	·	–	–	?	–	?
CCOc1ccccc1N1CCN(C(=O)c2cc3ccccc3cc2OC)CC1	3.55µM	?	–	4.61µM	5.17µM	3.66µM
CN1CCN(c2ccc(S(=O)(=O)N3CCOCC3)cc2NC(=O)COc2ccc(C#N)cc2)CC1	–	–	?	–	–	–
COc1ccc2c(c1)c1c(c(=O)n(-c3ccc(OC)c(OC)c3)c(=O)n1Cc1ccccc1F)n2C	·	·	·	–	·	–
O=C1NCCCN1C1OC(CO)C(O)C1O (configuration not stated)	·	–	–	–	–	–
COc1ccc(NC(=O)CCn2nc(-c3ccccc3OC)c3c(C)cc(C)nc32)cc1	·	·	·	21µM	·	?
CSc1ccc(CN2CCC(C)(Oc3ccc(F)cc3)C2)cc1 (configuration not stated)	·	?	–	?	–	?
O=C(c1ccccc1Oc1ccc([N+](=O)[O-])cc1)N1CCOCC1	–	–	?	–	–	–
Cc1ccccc1Nc1c(-c2ccccc2)nc2cccc(C)n12	·	?	·	3.2µM	–	?
O=C(Nc1cccnc1Cl)c1cc([N+](=O)[O-])ccc1Cl	–	?	-63	?	?	?
Cc1[nH]n2c(=O)cc(-c3ccccc3Cl)nc2c1-c1ccccc1	·	·	·	2.6µM	·	9.2µM
O=C(NCCCNc1ccc([N+](=O)[O-])cc1)C(F)(F)F	–	–	–	–	–	–
COc1ccccc1C1CN(Cc2cccn2-c2ncccn2)Cc2ccccc2O1 (configuration not stated)	·	·	·	–	·	–[9.04 µM]
Cc1cc(C)nc(SCC(CSc2nc(C)cc(C)n2)C(=O)O)n1	–	–	–	–	–	–
Cc1cc(C)cc(OCC(=O)Nc2cccc(-c3nc4ccccc4[nH]3)c2)c1	·	·	·	–	·	?
CCC(C)(C)n1nnnc1C(c1cccc(C#N)c1)N1CCN(c2cccc(C)c2C)CC1 (configuration not stated)	–	–	–	16.4µM	–[9.24 µM]	?
COc1cc(C=Cc2nnc3c4ccccc4cnn23)cc(OC)c1OC	·	–	–	0.82µM	–	3.3µM
CC1=NNC(=O)/C1=C\c1cn(-c2ccccc2)nc1-c1ccccc1	–	16µM	-104	4.1µM	13µM	5.8µM
Cn1nc(C(=O)OCC(=O)Nc2cc(Cl)ccc2C#N)c2ccccc2c1=O	–	–	–	–	–	–
